TEAD-YAP inh – TEAD-YAP interaction inhibition. HEK-TIYL cells, TEAD-Gal4/YAP UAS-luciferase luminescence. inhibition, % at 9.12 µM. actives 1.4% (n = 640,000). AID 1259422; in the data active = inhibition above about 32%
MITF primary – inhibitors of human MITF; O75030; AlphaScreen MITF homodimerization, bead proximity signal; inhibition, % at 2.6 µM; actives 0.91% (n = 650,000); AID 1259374; in the data active = inhibition above about 50%
GPR151 activ – activators of human GPR151. activation, % at 11.2 µM. actives 1% (n = 650,000). AID 1508602. PathHunter beta-arrestin GPR151 cells, luminescence. Q8TDV0; in the data active = activation above about 4.9%
Target sequence (Q8TDV0 whole entry, looked up): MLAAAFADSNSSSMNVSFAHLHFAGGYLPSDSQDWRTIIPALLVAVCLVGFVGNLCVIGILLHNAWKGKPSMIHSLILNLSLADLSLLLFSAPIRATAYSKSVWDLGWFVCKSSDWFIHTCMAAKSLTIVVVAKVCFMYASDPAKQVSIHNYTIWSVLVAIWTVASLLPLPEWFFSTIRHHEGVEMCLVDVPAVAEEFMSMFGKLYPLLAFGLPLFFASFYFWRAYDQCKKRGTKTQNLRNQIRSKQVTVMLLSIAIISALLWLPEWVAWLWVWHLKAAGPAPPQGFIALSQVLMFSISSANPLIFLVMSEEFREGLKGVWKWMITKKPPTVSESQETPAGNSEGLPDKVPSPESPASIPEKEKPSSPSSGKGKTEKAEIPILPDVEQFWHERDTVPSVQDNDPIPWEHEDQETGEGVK
FBW7 act – activators of human E3 ligase FBW7; actives 0.13% (n = 650,000); normalized activity (activation), % at 26.1 µM; AID 1259310; AlphaScreen FBW7–phospho-cyclin E peptide binding, activator screen; Q969H0; in the data active = normalized activity above about 1.9%;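 note: purified mutant Fbw7 with reduced substrate affinity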
A number is an active result; - = inactive; . = no result shown; ! = repeats disagree. Compounds with a hit are over-represented: about 3.5% of the library has one in this group of screens.

SMILES	TEAD-YAP inh	MITF primary	GPR151 activ	FBW7 act
COc1cccc(/C=N/NC(=O)c2cccc(N)c2)c1O	66.7	-	-	-
N#Cc1sc2nccc(Nc3ccccc3)c2c1N	34	-	-	-
CCOC(=O)COc1ccc2ccccc2c1/C=C/[N+](=O)[O-]	-	-	-	-
Cc1ncn(-c2ccc(Nc3ncc4cccc(-c5cncnc5)c4n3)cc2)n1	-	-	-	-
CCOc1ccccc1NC(=O)C(=O)N/N=C/c1cccc(OC)c1O	79	-	-	-
COCCNC(=O)c1ccc(-c2ccc(OCOC)cc2)nc1NCC1CC1	-	-	-	-
Cc1ccc(Nc2nc(Cl)nc(Nc3ccc(C)cc3C)n2)c(C)c1	-	-	-	-
COc1cc(N2CCOCC2)ccc1/C=C1\C(=O)NC(=O)N(Cc2ccco2)C1=O	-	65.6	-	-
CCN1CCN(C/C=C/c2ccc(N(C)C)cc2)CC1	-	-	-	-
COc1ccc(C(=O)Nc2nc3ccccc3n2C)cc1	-	-	-	-
CCc1ccc(-c2nc3cc(N)ccc3o2)cc1	65.4	-	-	-
CCOc1cc(/C=N/NC(=O)Cn2cncn2)ccc1O	-	-	-	-
O=C(CCC(=O)Nc1ccc(F)cc1)N/N=C/c1ccc(Br)cc1	-	-	-	-
CC(C)(C)C(=O)N1CCCC(c2nc3c(nnn3Cc3ccccc3)c(=O)[nH]2)C1 (stereo unspecified)	-	-	-	-
COc1cc(NC(=O)CN2C(=O)c3ccc([N+](=O)[O-])cc3C2=O)c(C(=O)O)cc1OC	-	-	-	-
CCN(CC)C(=O)C1CCCN(c2nc(NC3CC3)c3ncn(-c4ccsc4)c3n2)C1 (stereo unspecified)	-	-	-	-
O=C1CCCN1CCCNc1nc(Nc2ccc3ncccc3c2)nc2c1ncn2-c1ccsc1	52	-	-	-
O=C(O)c1ccc(C2Nc3ccc([N+](=O)[O-])cc3C3C=CCC32)cc1 (stereo unspecified)	-	76.2	-	-
Cc1ccc2nc(-c3ccc(SCC(=O)O)nc3)[nH]c2c1	-	-	-	-
N[C@@H](Cc1ccccc1)c1nc2ccc(-c3cn[nH]c3)cc2c(=O)[nH]1	75	-	-	-
CCSc1nc2sc3c(c2c(=O)n1-c1cccc(C)c1)CCc1ccccc1-3	-	-	-	-
Cc1ccc(-c2cccc3cnc(Nc4cccc(C(=O)N5CCN(C)CC5)c4)nc23)cn1	33	-	-	-
c1ccc(-n2cnc3c(Nc4ccc(N5CCOCC5)cc4)nc(Nc4nccc5ccccc45)nc32)cc1	43	-	-	-
CCn1ncc(Cl)c1C(=O)Nc1cc(Cl)ccc1Cl	-	-	-	1.9
O=c1cc(-c2ccccc2)[nH]c2ccccc12	46	-	-	-
SMILES	TEAD-YAP inh	MITF primary	GPR151 activ	FBW7 act
COc1cc(/C=C2/C(=O)N(c3cccc(C(=O)O)c3)N=C2C)cc2sc(=O)oc12	-	61.1	-	-
O=C(N/N=C/c1cccc(O)c1O)c1cc(O)cc(O)c1	-	61	-	-
O=C(NC1CCCC1)c1ccccc1F	-	-	-	-
CCOC(=O)C(C)Sc1nnc(CSc2ncccn2)n1-c1ccc(OC)cc1 (stereo unspecified)	-	-	-	-
Cc1oc2cc(OC(C)C)c(C(C)C)cc2c(=O)c1-c1ccc2c(c1)OCCO2	-	-	-	-
CC(C)Oc1ccccc1/C=C1/SC(N2CCCC2)=NC1=O	38	-	-	-
O=C(c1ccccc1F)N1CCN(C2CCCCC2)CC1	-	-	-	-
O=C(c1ccc(S(=O)(=O)c2cccc(Cl)c2)c([N+](=O)[O-])c1)N1CCOCC1	32	-	-	-
Cc1ccccc1N1C(=O)NC(=O)/C(=C\c2cnc(-c3ccccc3)nc2)C1=O	-	-	-	-
COc1ccc(-c2nn(-c3ccccc3)cc2/C=C/C(=O)Nc2nnc(C)s2)cc1OC	-	-	-	-
O=C1C(=O)N(CCO)C(c2ccc(O)cc2)/C1=C(/O)c1ccccc1 (stereo unspecified)	-	-	-	-
CCOC(=O)C(=Cc1cc(OC)c(OC)cc1Br)C(=O)OCC	42.2	-	-	-
Oc1ccc(Br)cc1/C=N\Nc1nc2ccccc2[nH]1	64.7	-	-	-
